According to the supplement of paper PMC11732987, “Enantioselective OTUD7B fragment discovery through chemoproteomics screening and high-throughput optimisation” (Communications Chemistry, 2025):

Assays:
Experiment in all cases: log2 ratio of Biotin-Ahx-Ub-VS probe labelling (fragment/DMSO); higher = less target engagement (more negative = stronger competition), active = hit call of the paper (q ≤ 0.05, log2 ratio ≤ -1)
Conditions in all cases: compound concentration: 200 uM; treatment time: 3 h
USP19 = target: T1, USP19 (UniProt O94966)
T1 sequence (whole entry): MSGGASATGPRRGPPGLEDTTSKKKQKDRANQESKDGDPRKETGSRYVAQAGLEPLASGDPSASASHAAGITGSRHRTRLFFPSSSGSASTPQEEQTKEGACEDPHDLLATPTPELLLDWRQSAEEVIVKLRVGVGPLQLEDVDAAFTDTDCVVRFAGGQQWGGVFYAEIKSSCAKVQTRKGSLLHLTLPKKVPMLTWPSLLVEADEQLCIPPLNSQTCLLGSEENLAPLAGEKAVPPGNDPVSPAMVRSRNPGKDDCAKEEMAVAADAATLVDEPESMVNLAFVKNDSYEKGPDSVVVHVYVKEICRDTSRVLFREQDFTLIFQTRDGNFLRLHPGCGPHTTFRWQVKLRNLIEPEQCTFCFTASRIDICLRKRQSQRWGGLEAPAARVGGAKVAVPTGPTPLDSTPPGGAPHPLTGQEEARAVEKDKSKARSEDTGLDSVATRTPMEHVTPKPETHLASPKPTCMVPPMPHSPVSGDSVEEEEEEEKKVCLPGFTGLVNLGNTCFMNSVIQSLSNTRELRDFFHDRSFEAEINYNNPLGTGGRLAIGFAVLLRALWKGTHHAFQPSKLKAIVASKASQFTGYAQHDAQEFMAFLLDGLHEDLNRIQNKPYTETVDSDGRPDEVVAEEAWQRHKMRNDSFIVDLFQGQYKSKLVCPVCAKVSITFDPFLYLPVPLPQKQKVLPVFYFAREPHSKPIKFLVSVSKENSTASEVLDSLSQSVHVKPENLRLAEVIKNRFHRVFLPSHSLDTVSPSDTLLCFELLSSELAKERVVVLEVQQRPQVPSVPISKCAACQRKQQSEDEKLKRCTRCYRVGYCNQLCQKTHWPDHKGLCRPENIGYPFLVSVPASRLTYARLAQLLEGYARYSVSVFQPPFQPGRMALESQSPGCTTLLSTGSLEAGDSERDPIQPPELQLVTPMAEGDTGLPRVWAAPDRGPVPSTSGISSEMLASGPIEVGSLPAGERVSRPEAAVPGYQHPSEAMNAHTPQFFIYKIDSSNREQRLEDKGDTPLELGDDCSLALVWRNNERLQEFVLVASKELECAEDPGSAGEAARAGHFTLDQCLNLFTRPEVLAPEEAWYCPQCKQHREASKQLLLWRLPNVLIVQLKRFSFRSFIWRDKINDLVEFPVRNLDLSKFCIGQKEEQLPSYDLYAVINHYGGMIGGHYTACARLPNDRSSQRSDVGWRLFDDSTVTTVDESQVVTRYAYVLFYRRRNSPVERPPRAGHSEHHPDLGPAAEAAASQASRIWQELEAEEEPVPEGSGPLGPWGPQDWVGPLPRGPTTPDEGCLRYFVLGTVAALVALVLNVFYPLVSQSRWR
Method in brief: (§1)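 Triplicate samples of HEK293T lysate, 495 µg each, received fragment at 200 µM or vehicle for 3 h, followed by Biotin-Ahx-Ub-VS (0.5 µM final) for 1 h. After NeutrAvidin enrichment of labelled DUBs and LysC/trypsin digestion, peptides were run by diaPASEF LC-MS/MS. The values are average log2 fragment/vehicle ratios from global-median-normalised Spectronaut label-free quantities, tested by unpaired t-test on proteins having ≥2 unique peptides.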

USP22 = target: T2, USP22 (UniProt Q9UPT9)
T2 sequence (whole entry): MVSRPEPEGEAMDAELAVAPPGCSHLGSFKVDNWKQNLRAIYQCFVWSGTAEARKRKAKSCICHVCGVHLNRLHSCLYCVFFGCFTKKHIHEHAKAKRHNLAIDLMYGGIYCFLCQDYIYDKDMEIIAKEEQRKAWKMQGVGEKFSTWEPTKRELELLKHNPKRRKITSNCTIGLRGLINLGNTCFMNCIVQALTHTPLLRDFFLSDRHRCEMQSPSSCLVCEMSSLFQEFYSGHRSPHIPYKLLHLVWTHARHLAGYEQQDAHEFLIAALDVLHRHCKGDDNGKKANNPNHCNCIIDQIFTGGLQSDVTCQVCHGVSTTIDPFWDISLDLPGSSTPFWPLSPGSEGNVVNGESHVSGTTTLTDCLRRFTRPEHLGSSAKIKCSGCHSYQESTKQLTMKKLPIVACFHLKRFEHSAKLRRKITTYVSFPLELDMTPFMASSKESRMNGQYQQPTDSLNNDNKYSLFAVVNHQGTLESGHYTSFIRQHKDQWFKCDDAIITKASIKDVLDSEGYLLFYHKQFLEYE
Method in brief: as §1

USP24 = USP24 (UniProt Q9UPU5)
USP24, sequence (Q9UPU5 whole entry): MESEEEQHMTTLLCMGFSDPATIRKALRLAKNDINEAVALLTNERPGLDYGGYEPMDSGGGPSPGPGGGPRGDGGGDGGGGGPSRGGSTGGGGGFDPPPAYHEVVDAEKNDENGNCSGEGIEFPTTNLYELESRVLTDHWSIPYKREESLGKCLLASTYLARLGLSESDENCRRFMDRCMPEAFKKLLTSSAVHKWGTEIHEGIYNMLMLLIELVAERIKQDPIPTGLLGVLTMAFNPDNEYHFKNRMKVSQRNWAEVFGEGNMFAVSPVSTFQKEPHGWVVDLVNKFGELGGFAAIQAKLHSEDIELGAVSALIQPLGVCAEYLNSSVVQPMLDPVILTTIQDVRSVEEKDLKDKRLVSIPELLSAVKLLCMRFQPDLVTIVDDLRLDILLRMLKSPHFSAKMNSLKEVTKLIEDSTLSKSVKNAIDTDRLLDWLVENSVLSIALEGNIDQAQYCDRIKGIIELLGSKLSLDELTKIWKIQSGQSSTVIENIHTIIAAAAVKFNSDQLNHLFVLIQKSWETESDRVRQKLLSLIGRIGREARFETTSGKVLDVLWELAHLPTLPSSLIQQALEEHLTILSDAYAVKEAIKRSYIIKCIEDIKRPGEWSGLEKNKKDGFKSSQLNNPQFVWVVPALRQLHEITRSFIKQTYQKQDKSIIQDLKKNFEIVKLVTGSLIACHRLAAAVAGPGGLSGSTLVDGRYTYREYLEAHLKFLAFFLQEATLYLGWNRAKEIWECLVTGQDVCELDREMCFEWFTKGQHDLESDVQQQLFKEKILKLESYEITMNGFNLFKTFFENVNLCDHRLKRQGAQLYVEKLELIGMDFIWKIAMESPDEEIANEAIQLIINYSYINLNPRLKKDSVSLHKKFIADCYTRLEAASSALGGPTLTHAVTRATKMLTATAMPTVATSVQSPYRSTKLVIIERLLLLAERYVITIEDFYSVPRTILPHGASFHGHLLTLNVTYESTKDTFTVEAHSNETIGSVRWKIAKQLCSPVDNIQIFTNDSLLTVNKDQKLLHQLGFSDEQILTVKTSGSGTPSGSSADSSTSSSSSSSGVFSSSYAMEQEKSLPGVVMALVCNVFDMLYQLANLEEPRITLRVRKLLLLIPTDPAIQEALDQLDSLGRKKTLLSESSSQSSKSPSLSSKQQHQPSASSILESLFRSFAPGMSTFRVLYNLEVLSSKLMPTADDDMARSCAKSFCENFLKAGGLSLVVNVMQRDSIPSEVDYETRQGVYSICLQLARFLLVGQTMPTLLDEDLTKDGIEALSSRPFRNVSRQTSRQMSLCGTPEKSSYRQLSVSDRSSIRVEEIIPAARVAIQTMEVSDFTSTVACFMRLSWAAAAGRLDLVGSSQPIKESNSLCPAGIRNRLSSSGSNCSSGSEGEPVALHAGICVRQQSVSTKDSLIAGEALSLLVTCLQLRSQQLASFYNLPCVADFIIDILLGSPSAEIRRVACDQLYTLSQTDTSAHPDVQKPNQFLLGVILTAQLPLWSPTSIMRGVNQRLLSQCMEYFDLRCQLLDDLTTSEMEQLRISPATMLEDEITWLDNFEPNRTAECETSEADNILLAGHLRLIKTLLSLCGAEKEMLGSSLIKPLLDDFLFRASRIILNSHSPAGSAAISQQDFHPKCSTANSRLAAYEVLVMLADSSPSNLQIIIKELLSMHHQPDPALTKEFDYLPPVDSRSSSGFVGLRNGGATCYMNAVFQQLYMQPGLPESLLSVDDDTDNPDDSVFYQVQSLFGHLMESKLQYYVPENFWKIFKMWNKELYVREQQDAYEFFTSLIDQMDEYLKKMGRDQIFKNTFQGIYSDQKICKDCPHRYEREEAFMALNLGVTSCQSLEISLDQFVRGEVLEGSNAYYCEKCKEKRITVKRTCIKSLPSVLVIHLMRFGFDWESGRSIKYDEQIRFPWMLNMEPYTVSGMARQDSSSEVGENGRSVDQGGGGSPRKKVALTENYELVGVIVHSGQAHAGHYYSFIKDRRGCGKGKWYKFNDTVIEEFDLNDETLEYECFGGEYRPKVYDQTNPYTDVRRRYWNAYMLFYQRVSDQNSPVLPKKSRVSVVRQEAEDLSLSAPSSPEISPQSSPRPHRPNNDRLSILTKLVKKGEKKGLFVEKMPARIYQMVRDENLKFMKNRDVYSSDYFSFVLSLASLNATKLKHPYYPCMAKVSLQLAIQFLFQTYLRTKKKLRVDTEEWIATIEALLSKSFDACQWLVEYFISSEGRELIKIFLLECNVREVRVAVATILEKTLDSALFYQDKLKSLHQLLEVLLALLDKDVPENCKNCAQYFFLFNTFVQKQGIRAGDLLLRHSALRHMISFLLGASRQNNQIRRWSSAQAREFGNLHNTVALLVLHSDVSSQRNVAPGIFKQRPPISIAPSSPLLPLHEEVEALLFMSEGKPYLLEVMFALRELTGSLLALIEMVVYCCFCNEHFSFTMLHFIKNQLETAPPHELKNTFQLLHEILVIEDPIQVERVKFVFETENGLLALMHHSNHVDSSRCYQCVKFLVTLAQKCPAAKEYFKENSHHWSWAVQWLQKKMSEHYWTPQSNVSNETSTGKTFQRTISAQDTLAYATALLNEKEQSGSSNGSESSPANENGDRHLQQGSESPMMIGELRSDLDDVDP
Method in brief: as §1

USP25 = target: T3, USP25 (UniProt Q9UHP3)
T3 sequence (whole entry): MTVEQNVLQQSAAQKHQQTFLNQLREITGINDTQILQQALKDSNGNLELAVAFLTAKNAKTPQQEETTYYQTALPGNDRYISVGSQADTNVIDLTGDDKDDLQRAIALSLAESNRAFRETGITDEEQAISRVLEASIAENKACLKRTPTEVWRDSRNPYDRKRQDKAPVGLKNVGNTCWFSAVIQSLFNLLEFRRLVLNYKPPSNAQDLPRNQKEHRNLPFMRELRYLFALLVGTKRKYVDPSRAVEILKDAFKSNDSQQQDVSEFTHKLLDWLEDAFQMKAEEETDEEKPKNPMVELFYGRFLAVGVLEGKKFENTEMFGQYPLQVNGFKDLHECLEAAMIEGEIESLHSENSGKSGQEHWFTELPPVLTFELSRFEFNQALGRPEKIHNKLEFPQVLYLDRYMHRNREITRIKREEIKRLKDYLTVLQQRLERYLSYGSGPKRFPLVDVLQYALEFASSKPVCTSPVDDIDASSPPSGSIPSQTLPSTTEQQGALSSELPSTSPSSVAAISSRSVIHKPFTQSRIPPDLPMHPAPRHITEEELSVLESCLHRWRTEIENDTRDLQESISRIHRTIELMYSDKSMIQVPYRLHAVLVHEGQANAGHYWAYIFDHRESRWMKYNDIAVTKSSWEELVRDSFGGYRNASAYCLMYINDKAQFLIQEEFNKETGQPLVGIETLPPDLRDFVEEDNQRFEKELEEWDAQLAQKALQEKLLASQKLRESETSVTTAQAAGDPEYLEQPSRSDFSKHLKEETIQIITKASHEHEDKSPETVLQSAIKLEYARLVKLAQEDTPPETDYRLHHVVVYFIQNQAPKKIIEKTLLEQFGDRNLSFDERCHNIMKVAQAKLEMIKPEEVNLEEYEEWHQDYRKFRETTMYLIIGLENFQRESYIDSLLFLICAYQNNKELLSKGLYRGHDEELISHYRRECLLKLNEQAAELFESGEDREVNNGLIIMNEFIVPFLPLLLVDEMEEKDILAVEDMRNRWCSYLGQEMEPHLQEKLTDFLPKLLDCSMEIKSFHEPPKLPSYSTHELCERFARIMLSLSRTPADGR
Method in brief: as §1

USP28 = target: T4, USP28 (UniProt Q96RU2)
T4 sequence (whole entry): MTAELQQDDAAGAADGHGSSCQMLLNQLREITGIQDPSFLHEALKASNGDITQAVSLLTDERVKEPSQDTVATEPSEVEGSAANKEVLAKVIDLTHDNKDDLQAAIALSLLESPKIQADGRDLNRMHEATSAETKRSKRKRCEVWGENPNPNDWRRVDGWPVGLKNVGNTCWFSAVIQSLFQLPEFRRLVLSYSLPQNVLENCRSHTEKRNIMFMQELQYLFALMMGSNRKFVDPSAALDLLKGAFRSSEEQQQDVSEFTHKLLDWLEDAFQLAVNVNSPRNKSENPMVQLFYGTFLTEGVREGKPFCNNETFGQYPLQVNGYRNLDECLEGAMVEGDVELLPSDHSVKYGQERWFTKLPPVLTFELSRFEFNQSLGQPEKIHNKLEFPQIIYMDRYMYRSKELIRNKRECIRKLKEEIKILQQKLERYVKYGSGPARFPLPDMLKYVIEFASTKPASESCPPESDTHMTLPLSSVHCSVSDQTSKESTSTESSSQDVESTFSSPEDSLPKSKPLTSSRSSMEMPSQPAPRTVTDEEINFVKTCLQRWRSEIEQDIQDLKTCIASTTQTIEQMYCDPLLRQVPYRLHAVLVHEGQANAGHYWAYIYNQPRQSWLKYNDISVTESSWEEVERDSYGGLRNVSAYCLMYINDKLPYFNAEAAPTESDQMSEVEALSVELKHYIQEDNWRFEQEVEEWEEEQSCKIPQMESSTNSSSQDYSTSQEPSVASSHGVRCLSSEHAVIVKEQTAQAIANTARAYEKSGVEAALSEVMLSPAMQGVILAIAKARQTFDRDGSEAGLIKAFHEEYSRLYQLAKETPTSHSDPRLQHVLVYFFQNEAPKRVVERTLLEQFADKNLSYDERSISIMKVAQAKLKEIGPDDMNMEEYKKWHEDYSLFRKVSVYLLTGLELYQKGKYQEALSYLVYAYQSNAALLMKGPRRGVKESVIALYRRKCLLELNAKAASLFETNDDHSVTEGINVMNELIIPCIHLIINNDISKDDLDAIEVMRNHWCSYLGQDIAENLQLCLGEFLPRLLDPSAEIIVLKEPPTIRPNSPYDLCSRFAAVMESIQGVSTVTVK
Method in brief: as §1

Measured: log2 ratio of Biotin-Ahx-Ub-VS probe labelling

O=C(CCl)N1CCC[C@@H]1c1ccon1
inactive: USP19 -0.377 | USP22 -0.153 | USP24 -0.653 | USP25 -0.618 | USP28 -0.64
